Bioassay records from PubChem.
Only some compounds are listed: those with a hit (about 7.8% of all), similar ones and a draw of the others.
Lassa entry inh = qHTS for Inhibitors of binding or entry into cells for Lassa Virus; 300,000 compounds, 1.2% hits; Potency, µM (titrated, usually from 37.9 µM), actives largely listed as inhibitors; Lassa virus pseudotype entry inhibition, cell reporter; AID 540256, 2011; calls by dose curve; tested in HEK293 cells; note: nearly all actives have a fitted effect of over 50% in size
Vaccinia Venus = qHTS for Stage-Specific Inhibitors of Vaccinia Orthopoxvirus: Venus Reporter Primary qHTS; AID 720580, 2013; Vaccinia virus Venus reporter expression, fluorescence; 330,000 compounds, 0.46% hits; Potency, µM (highest dose often 36.5 µM), hits mostly inhibitors; calls by dose curve; tested in A549 cells; note: nearly all actives have a fitted effect of over 30% in size
Marburg entry inh = qHTS for inhibitors of binding or entry into cells for Marburg Virus; 300,000 compounds, 1.8% hits; Marburg virus pseudotyped entry inhibition, cell reporter; Potency, µM (doses to about 37.8 µM), usual class: inhibitors; calls by dose curve; tested in HEK293 cells
HCMV inh = qHTS Assay for inhibitors of the human cytomegalovirus (HCMV); HFF cells, HCMV-luciferase reporter, 72 h; stronger effect = lower value; activity change, negative = inhibition, % at 57.5 µM; 410,000 compounds, 4.5% hits; in the data active = activity change below about -60%; inconclusive = no clear call, values can overlap the other calls; inactive = above about -39%
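Compounds were evaluated in HFFs infected with an HCMV luciferase reporter virus (MOI 1 PFU/cell). Luciferase in lysates collected 72 h post infection served as the replication measure.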
VACV mCherry inh = qHTS for Stage-Specific Inhibitors of Vaccinia Orthopoxvirus: mCherry Reporter Primary qHTS. 310,000 compounds, 0.63% hits. Potency, µM (top dose mostly 36.5 µM), hits mostly inhibitors. Vaccinia virus mCherry reporter infection, fluorescence. AID 720579, 2013; calls by dose curve; tested in A549 cells; note: nearly all actives have a fitted effect of over 35% in size
HCV inhibitor = qHTS Assay for Inhibitors of Hepatitis C Virus (HCV); Huh7.5.1 HCVcc-Cre infection, luciferase reporter, 44 h; Potency, µM (series often up to 41.8 µM), hits mostly inhibitors; 340,000 compounds, 3.4% hits; AID 651820, 2012; active = well fitted inhibition curve with a large enough effect; inconclusive = small, poorly fitted or top-dose-only effect, or another doubt; inactive = no such curve, though single readings can be large or run the other way
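Cells seeded at 1,000/well and cultured 4 h, then compounds added followed by HCVcc-Cre virus (~0.5 moi). After 44 h further culture, luciferase substrate was added, plates held 15 min at room temperature, and luminescence read for 15 sec.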
Numbers stand for hits; n = inactive; u = inconclusive; x = no result given; + = active, no number; ! = not confirmed by another sample.

SMILES | Lassa entry inh | Vaccinia Venus | Marburg entry inh | HCMV inh | VACV mCherry inh | HCV inhibitor
COc1ccc(CN2C(=O)C(C)Nc3ncnc(N4CCc5ccccc5C4)c32)cc1 (stereo not given) | x | n | x | n | n | x
Cc1ccccc1OCC(=O)Nc1cc(S(=O)(=O)N2CCCCC2)ccc1N1CCN(C)CC1 | u | u | u | u | u | 11µM
O=C(CCS(=O)(=O)c1ccc(Br)cc1)Nc1ccc(Cl)c(C(F)(F)F)c1 | n | u | x | u | 11µM | x
CNC(=S)/N=C/NOCc1ccc(Cl)cc1Cl | u | n | u | -78 | n | u
CCc1nnc(N/N=C/c2c(C)[nH]c3ccccc23)n1N | x | u | n | -90 | u | n
Cc1ccnc(NC(=O)CSc2ccc3c(c2)OCCO3)c1 | n | n | n | n | n | u
COc1cc(-c2ccc(Cl)cn2)cc2c1OCCN(C(=O)c1ccccc1-n1cccn1)C2 | x | n | x | x | n | x
COc1ccccc1-c1ccnc(-n2ncc(C(=O)NCC3(N4CCOCC4)CCCC3)c2C)n1 | x | n | x | x | n | x
COc1cc(-c2cnc3ccccc3c2)cc2c1OCCN(C(=O)CCC(=O)c1ccc(F)cc1)C2 | x | n | x | x | n | x
CC(=O)c1ccc(NC(=O)CN2CCC(C(=O)c3ccc(F)cc3)CC2)cc1 | n | n | n | n | n | u
CCC(=O)Nc1cccc(-n2nnnc2SCC(=O)c2ccc(C)c(C)c2)c1 | u | n | u | n | n | 11µM
COc1ccc(C(=O)N/N=C/c2ccc(OC)c(COc3ccc(F)cc3F)c2)cc1 | 2.2µM | n | u | n | n | u
Cc1cc(-c2ccc(Br)s2)nc(-n2cccc2)n1 | n | n | n | n | n | 11.2µM
CO[C@H]1CN(C)C(=O)c2cc(NC(=O)C3CCOCC3)ccc2OC[C@H](C)N(Cc2nccs2)C[C@H]1C | x | n | x | n | n | x
N#C/C(=C/c1ccc(C(=O)O)cc1)C(=O)Nc1ccccc1 | n | n | u | n | n | n
CCOC(=O)N1CCN(C(=O)c2ccc(-c3ccccc3OC)nc2N2CCC(N3CCCC(CO)C3)CC2)CC1 (stereo not given) | x | n | x | x | n | x
COC(=O)c1ccc(CSc2nc3c([nH]c4ccccc43)c(=O)n2-c2ccc(F)cc2)o1 | u | n | x | n | n | x
CCc1ccc(N2C=C(C(=O)OC)C(c3cccc4ccccc34)C(C#N)=C2N)cc1 (stereo not given) | x | n | x | -101 | 6.3µM | x
CC(C)CN(CC(C)C)S(=O)(=O)c1ccc(C(=O)Nc2sc3c(c2C(N)=O)CC(C)(C)NC3(C)C)cc1 | n | n | x | -97 | n | x
COc1cc2c(c3oc(=O)cc(CC(=O)O)c13)CCC(C)(C)O2 | x | x | x | n | x | 10µM
Cc1ccc(C)c(NC(=O)C2CCCN(c3nc4ccccc4s3)C2)c1 (stereo not given) | n | n | n | n | n | x
Cc1c(C#N)c(NC(=O)CCl)n(Cc2cccs2)c1C | x | x | x | -92.6 | x | u
Cc1ccccc1C1(CC(=O)N2CC3CC4CC(C3)CC2C4)CC(=O)N(Cc2cccnc2)C1=O (stereo not given) | x | n | x | x | n | x
C/C(=N\Nc1ncc(Cl)cc1Cl)c1ccccn1 | u | n | 0.891µM | x | u | u
O=C(NCCc1ccncc1)c1ccc2nc(Cc3cccc(Cl)c3)oc2c1 | n | n | n | -70.2 | n | n
SMILES | Lassa entry inh | Vaccinia Venus | Marburg entry inh | HCMV inh | VACV mCherry inh | HCV inhibitor
Cc1c(NC(C)C)c(=O)n(-c2ccccc2)n1C | x | n | x | n | n | 0.56µM
COc1cc(OC)c(N(C)C(=O)CSc2c3c(nc4ccc(Cl)cc24)CCCC3)cc1Cl | u | n | n | n | n | x
O=C(N/N=C/c1ccc2c(c1)OCO2)c1cccc2ccccc12 | n | n | 3.2µM | n | u | n
CCCCOc1ccccc1-c1ccccc1CN1[C@@H](C(C)C)COCCS1(=O)=O | x | n | x | n | n | u
Cc1c(CC(=O)NCCCC(=O)O)c(=O)oc2cc3c(cc12)CCC(C)(C)O3 | u | n | u | -86 | n | n
CC(C)NC(=O)c1cnn2c1NC(c1cccs1)CC2C(F)(F)F (stereo not given) | n | n | n | u | n | 2.82µM
Oc1ccccc1N1CCN(C(=S)Nc2ccc(SC(F)F)cc2)CC1 | 5.01µM | n | u | u | n | u
CCCOc1ccc(S(=O)(=O)N2CCN(C)CC2)c2ccccc12 | n | n | n | -61 | u | n
CC(C)S(=O)(=O)N1CCN(c2nc(-c3cccs3)nc3ccccc23)CC1 | x | n | x | x | n | x
Cc1cccc(NC(=O)CN2C(=O)CCn3nc(-c4cccn4C)cc32)c1C | n | n | x | n | n | x
O=C(N/N=C/c1ccc(-c2ccccc2[N+](=O)[O-])o1)[C@H]1C[C@@H]1c1ccccc1 | 0.82µM | n | u | u | n | u
CC(C)[C@H]1COCCS(=O)(=O)N1Cc1ccccc1-c1cccc2c1oc1ccccc12 | x | n | u | n | u | 13µM
Cc1cc(-c2ccc(C)c(S(=O)(=O)N(Cc3cccs3)C(C)C)c2)on1 | n | u | x | -77 | n | x
CCc1c(C)sc2c1CCN(Cc1ccccc1)C2c1ccccc1 (stereo not given) | u | n | x | -102 | n | x
Cc1ccc(Sc2ncnc(N)c2[N+](=O)[O-])cc1 | n | n | n | n | n | n
Cc1ccc(NC(=O)CSc2ccc3c(c2)OCCO3)c(O)c1 | x | x | x | u | x | 10µM
CCCCSc1nc2sc3c(c2c(=O)n1-c1ccc(OC)cc1)CCN(C)C3 | n | n | u | u | u | n
Cc1ccc(-c2cn3nc(C)c(C)nc3n2)cc1 | u | n | 0.28µM | n | n | n
Fc1ccc(C2c3cccn3CCN2C(=S)Nc2cccc(Br)c2)cc1 (stereo not given) | n | n | n | n | u | 10µM
Cc1ccnc(NC(=O)Cc2ccc(-c3ccccc3)cc2)c1 | x | x | x | -90.4 | x | 3.98µM
Cc1nn(-c2cccc(Cl)c2)c2nc(-c3ccncc3)cc(C(=O)N3CCOCC3)c12 | u | n | n | n | n | 7.9µM
COc1ccc(OC)c(CCNc2ncnc3onc(C)c23)c1 | n | u | x | n | n | x
CCN(CC)S(=O)(=O)c1cccc(NC(=O)c2cc3ccccc3o2)c1 | u | n | n | n | n | 10µM
O=C(Nc1ccc(OC(F)(F)F)cc1)C1CCCN(S(=O)(=O)c2cccc3nonc23)C1 (stereo not given) | n | n | n | n | n | x
Cc1ccc(NC(=O)c2ccoc2)cc1-c1ccc(C(=O)NCC2CC2)cc1 | 3.1µM | x | x | x | x | x
COc1ccc(-c2cc(C)cc3c2OC(CNC(=O)/C=C/c2ccncc2)C3)nn1 (stereo not given) | x | n | x | x | n | x
O=C(CSc1nnc(-c2ccc(O)cc2)o1)c1ccc(Br)cc1 | n | n | x | n | n | x
CCOc1ccc(CNC(=O)C2Cc3ccccc3N2C(=O)CC)cc1OC (stereo not given) | n | n | x | n | n | x
